Rows were chosen to be rich in hits. Some 27% of all compounds tested hit in one or more screens of this group.
Pyk2 oligo antag – blocks oligomerization of human Pyk2 in cells | Q14289 | Q293 cells, Pyk2 FERM NanoBiT luminescence; active compounds read low | z-score (the deposit names both 25 µM and 10 µM) | 0.83% of 99,000 active;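 active = Z-score of -3 or lower, scaled per plate to the spread of control and sample wells; inactive = z-score above -3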;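 also: negative z-score means lost luminescence so less FERM oligomerization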
Cav3 T inh – inhibitors of human Cav3.2 T-type calcium channel; 4% of 100,000 active; AID 449739; Cav3.2-expressing cells, Fluo-4 calcium fluorescence FDSS; active compounds read low; B-score at 10 µM;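 active = single-dose well whose peak fluorescence ratio is a statistical outlier from its plate by either plate-standardised score or position-corrected B-score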
CYP2C19 act – activators of human cytochrome P450 2C19 | P33261 | recombinant CYP2C19, luciferin-H EGE luminescence; active compounds read high; 0 = fully inhibited enzyme, 1 = untreated enzyme | activation factor at 5 µM | 96,000 tested, under 10 active | AID 1025;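 active = activation factor of at least 2 at 5 µM in the primary screen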;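 also: 0 = wells with 2.5 mM tranylcypromine and 1 = vehicle-only wells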
CYP2C19 inhib – human CYP2C19 inhibition; 21% of 96,000 active; inhibition, % at 5 µM; CYP2C19 Supersomes, luciferin-H EGE luminescence, 30 min; AID 778; P33261;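 active = CYP2C19 inhibition above a set limit at 5 µM in the primary screen, cut at about 50% in these data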;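 also: plate controls were negative control wells for no effect and 2.5 mM tranylcypromine positive control for full effect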
CYP2C9 activ – increases human cytochrome P450 2C9 activity; AID 1024; 1.4% of 96,000 active; recombinant CYP2C9, luciferin-H conversion, luminescence; active compounds read high; factor 1 = untreated enzyme, 0 = blocked; P11712; activation factor at 5 µM;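 active = activation factor of 2 or more for CYP2C9 at a 5 µM dose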;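 also: 0 = sulfaphenazole-blocked wells and 1 = vehicle-only wells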
Target sequence (P11712 whole entry, looked up): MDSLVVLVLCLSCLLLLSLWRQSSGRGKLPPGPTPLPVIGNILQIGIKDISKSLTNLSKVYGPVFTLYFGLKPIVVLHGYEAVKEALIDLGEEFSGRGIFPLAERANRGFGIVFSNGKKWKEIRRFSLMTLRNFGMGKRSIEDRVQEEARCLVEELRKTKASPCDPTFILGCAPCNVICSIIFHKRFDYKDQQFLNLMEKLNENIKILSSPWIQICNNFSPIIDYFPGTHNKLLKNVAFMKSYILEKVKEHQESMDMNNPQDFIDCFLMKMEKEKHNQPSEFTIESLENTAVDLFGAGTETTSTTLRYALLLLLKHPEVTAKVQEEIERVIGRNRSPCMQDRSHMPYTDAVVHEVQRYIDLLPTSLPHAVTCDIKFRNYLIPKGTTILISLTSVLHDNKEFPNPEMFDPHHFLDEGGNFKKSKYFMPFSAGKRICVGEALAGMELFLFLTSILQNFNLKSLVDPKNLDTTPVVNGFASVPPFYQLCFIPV
CYP2C9 inh – blocks human cytochrome P450 2C9; CYP2C9 Supersomes, luciferin-H conversion, luminescence; inhibition, % at 5 µM; 20% of 96,000 active; AID 777;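 active = blocking of liver enzyme CYP2C9 beyond about 50% at 5 µM, limit read from the data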
* marks the source's active call; other numbers are inactive results; . = no result shown.

SMILES	Pyk2 oligo antag	Cav3 T inh	CYP2C19 act	CYP2C19 inhib	CYP2C9 activ	CYP2C9 inh
O=C(CSCc1ccc(F)cc1)N1CCN(c2ccc(F)cc2)CC1	0.12	-1.5	0.7	33	0.8	18
CCOC(=O)c1ccc(S(=O)(=O)N2CCN(CC(=O)NC(=O)NC(C)(C)C)CC2)cc1	-0.37	-0.13	1.1	-8	0.3	72*
Cc1ccc2c(CC(=O)N3CCN(S(=O)(=O)c4cccs4)CC3)coc2c1	0.22	0.074	0.1	92*	0.2	80*
CCCN1CNC(=S)N(c2cccc(C)c2C)C1	0.34	0.95	0.8	22	1.2	-18
COc1ccc(S(=O)(=O)Cc2ccc(C(=O)NCc3ccc(F)cc3)o2)cc1	.	.	0.8	18	0.4	64*
CCCCn1c(NC(=S)Nc2ccccc2)nc2ccccc21	-0.77	.	.	.	.	.
O=c1[nH]c2ccccc2nc1C(Cl)c1ccccc1 (configuration not stated)	.	0.39	0.7	27	1.1	-12
O=C1c2[nH]nc(-c3ccccc3O)c2C(c2cccc(Cl)c2)N1Cc1ccco1 (configuration not stated)	-2.8	-4.3*	0.1	87*	0	95*
CCOC(=O)Cc1cnc(NC(=O)Cn2nnc(-c3ccc(OCC)cc3)n2)s1	1.3	-7.2*	0.3	66*	0.2	85*
COc1ccccc1Cn1c(CCCO)nc2ccccc21	-0.26	0.028	0.2	84*	0.3	65*
CCN1CCN(c2ncnc3c2sc2nc(N4CCOCC4)c4c(c23)CCC4)CC1	-0.38	.	0.3	73*	0.5	54*
CCN(CC)S(=O)(=O)c1cccc(-c2nnc(SCCOc3ccc(Cl)cc3)o2)c1	1.1	-7.9*	0.4	61*	2*	-97
O=S1(=O)CCOC[C@H](Cc2ccccc2)N1Cc1ccc(Cl)cc1	.	0.016	.	.	.	.
COc1cccc(C(=O)Nc2nc(-c3ccc(S(=O)(=O)N4CCOCC4)cc3)cs2)c1	-3.3*	.	0.7	30	0.2	83*
O=C1CCC(=O)N1c1ccc(CSc2nc3ccccc3[nH]2)cc1	0.75	0.41	0.4	64*	0.4	62*
CCCCCCN(C(=O)CCCCCN1C(=O)NC(c2ccc(Cl)cc2)C(C(=O)OCc2ccccc2)=C1C)C(C(=O)NCCCC)c1ccc(OCC(=O)OC)c(C(=O)OC)c1 (configuration not stated)	.	-1.1	.	.	.	.
O=C1NC(c2ccccc2)=C(c2nc3ccccc3s2)C(c2ccccc2)N1 (configuration not stated)	-3.6*	-4	0.3	71*	0.1	91*
CS(=O)(=O)c1ccccc1COC(=O)Nc1ccc(Cl)cc1	-2.5	-2.9	0.3	69*	1	-1
CCCn1c(NCc2cc(C)ccc2O)nc2ccccc21	-1.1	-7*	0.5	53*	0.8	25
COc1ccc(-n2c(SCC(=O)Nc3nccs3)nnc2-c2ccccc2)cc1	-0.66	-2.3	0.5	45	0.6	43
CCOc1nnnc2c1sc1nc(N3CCOCC3)c3c(c12)CCCC3	0.33	0.33	0.1	94*	0	98*
CC1=C(C)C(=O)N(c2ccccn2)C1=O	0.56	0.92	1	2	0.9	12
COC(=O)C1=C(C)N(C2CCCC2)C(=O)C1(NC(C)=O)C(F)(F)F (configuration not stated)	-0.88	0.95	1.2	-19	1.2	-17
CCOc1cc(S(=O)(=O)NC2CC2)c(OCC)cc1-n1cnnn1	0.82	0.17	0.2	80*	0	95*
CN(C)c1nc(N)nc(CSc2ncc(Cl)cc2Cl)n1	0.97	-0.84	0.4	64*	1	0
SMILES	Pyk2 oligo antag	Cav3 T inh	CYP2C19 act	CYP2C19 inhib	CYP2C9 activ	CYP2C9 inh
CCn1nnc(-c2ccccc2NC(=O)c2cc(OC)cc(OC)c2)n1	-1.9	-0.03	0.9	11	0.8	19
Cc1cccc(NC(=O)C2(c3ccc([N+](=O)[O-])cc3)CCCC2)c1	-1	-5.5*	0.2	78*	0.6	39
CCOC(=O)Cn1nnnc1CN(Cc1ccc(OC)cc1)Cc1cc2cc(C)ccc2[nH]c1=O	-0.28	-1.4	.	.	.	.
O=C(Cc1cccs1)NCc1ccncc1	0.7	.	1	4	0.9	13
C=CCn1c(SCC(=O)c2cc(C)n(C(C)COC)c2C)nc2sc(C)c(C)c2c1=O (configuration not stated)	-0.62	-2.9	0.1	89*	0.1	91*
Cc1[nH]n(-c2cccc(Cl)c2)c(=O)c1-c1ccccc1	-0.49	-0.064	0.9	5	0.8	23
COc1ccccc1NC(=O)c1sc2ncn(Cc3cccc(C)c3)c(=O)c2c1C	0.66	0.9	0.9	8	1.2	-20
O=C(Nc1ccc2c(c1)OCO2)C(c1ccccc1)N1CCCCC1 (configuration not stated)	.	-2.8	0.4	58*	0.4	60*
O=S(=O)(Nc1ccccc1N1CCCCC1)c1ccc(Cl)s1	0.36	0.05	0.4	57*	0.9	12
NC(=O)CSc1nnc(C2CC2)n1-c1ccccc1	0.45	-0.16	1.1	-9	1	1
Cc1nc2ccccc2n2c(-c3ccccc3)c3c(=O)n(C)c(=O)n(C)c3c12	-0.39	2	0.9	10	0.7	29
COc1cc2c(cc1OC)CN(Cc1cccs1)CC2	0.58	.	0.3	66*	0.8	18
O=S(=O)(c1cnccc1N1CCN(/N=C/c2ccc(Cl)cc2)CC1)N1CCCCC1	-0.12	-0.12	0.7	33	0.4	60*
COc1cccc(-c2nc(CS(=O)(=O)CC(=O)NCCCN3CCc4ccccc4C3)c(C)o2)c1	0.12	-5.7*	0.9	10	0.8	16
O=C(NCc1cn2ccsc2n1)c1cccc(C(F)(F)F)c1	1.2	0.27	0.9	10	1.3	-26
Cc1nc(NC(=O)COc2ccccc2)sc1C(=O)Nc1ccccc1	-1.1	-0.029	0.7	33	0.5	47
Cc1ccccc1NC(=O)CCN1CCCCCC1	1.1	0.16	.	.	.	.
CCOc1ccc(-n2cnnn2)cc1S(=O)(=O)N1CCCCC1	-0.24	1.5	1.1	-14	1.3	-28
Cc1cc(Cl)c(S(=O)(=O)NC2CCCC2)cc1OCC(=O)NC1CCCCC1	-1.7	-1.3	0.5	52*	0.6	44
CCOC(=O)c1c(C)c(C(=O)NCc2ccccn2)c(C)n1CC	0.53	0.54	0.7	30	0.9	10
O=c1c(F)cn(C2CCCO2)c(=O)n1Cc1ccccc1F (configuration not stated)	0.05	0.18	0.2	84*	0.6	38
NC(=O)C1CCN(C(=O)c2ccc(NC3=NC4CS(=O)(=O)CC4S3)cc2)CC1 (configuration not stated)	.	0.051	1.1	-6	1	2
CCOC(=O)c1c(NC(=O)CN2CCOCC2)sc(C(=O)NC)c1C	-0.62	0.4	0.6	37	0.6	39

Screening results (PubChem)
